# Laboratory results reported in publication PMC6664820, “Novel natural and synthetic inhibitors of solute carriers SGLT1 and SGLT2” (Pharmacology Research & Perspectives, 2019).
# In all, about 1,900 compounds went through this assay and about 40 (2%) showed an effect of 50% or more. Only a selection was taken, and strong results are over-represented in it overall.
# Molecular target: human SGLT1 (hSGLT1) (human, UniProt P13866)
# Assay: primary screen, percent of control activity; higher = less effect of the substance
# Parameters: single well
# Details: 50 µM
# Experimental: Two days before the assay, CHO‐wild type and CHO‐hSGLT1 cells were seeded in maintenance medium at 25 000 cells/well in clear‐bottom black 96‐well cell culture plates. Before the assay, cells were washed 3 times with 150 μL/well D‐glucose free DMEM with 0.3% (w/v) BSA. Library compounds at 50 μmol/L (singlicate) prepared in D‐glucose free DMEM with 160 μmol/L 1‐NBD‐glucose and 0.3% (w/v) BSA and negative controls (triplicate) were added at 100 μL/well and placed in a humidified incubator at 37°C with 5% CO2 for 90 minutes. Next, cells were washed 3 times with DMEM with 0.3% (w/v) BSA (150 μL/well). Care was taken to remove all medium after the last wash. Finally, 1‐NBD‐glucose was extracted from the cells by adding 10 μL/well isopropanol and orbital shaking for 5 minutes at 600 rpm, followed by incubation in the dark for 30 minutes. Fluorescence was measured on a Tecan Infinite M200 Microplate Reader (Tecan, Männedorf, Switzerland) with excitation at 445 nm and emission at 525 nm. The amount of 1‐NBD‐glucose taken up by the CHO‐wild type or CHO‐hSGLT1 cells in the presence or absence of test compounds was interpolated from 1‐NBD‐glucose calibration standards. The background uptake by CHO‐wild type was subtracted from the uptake by CHO‐hSGLT1. Background corrected uptake with test compound was expressed as a percentage of corrected uptake without test compound.
# human SGLT1 (hSGLT1), sequence (P13866 whole entry, looked up): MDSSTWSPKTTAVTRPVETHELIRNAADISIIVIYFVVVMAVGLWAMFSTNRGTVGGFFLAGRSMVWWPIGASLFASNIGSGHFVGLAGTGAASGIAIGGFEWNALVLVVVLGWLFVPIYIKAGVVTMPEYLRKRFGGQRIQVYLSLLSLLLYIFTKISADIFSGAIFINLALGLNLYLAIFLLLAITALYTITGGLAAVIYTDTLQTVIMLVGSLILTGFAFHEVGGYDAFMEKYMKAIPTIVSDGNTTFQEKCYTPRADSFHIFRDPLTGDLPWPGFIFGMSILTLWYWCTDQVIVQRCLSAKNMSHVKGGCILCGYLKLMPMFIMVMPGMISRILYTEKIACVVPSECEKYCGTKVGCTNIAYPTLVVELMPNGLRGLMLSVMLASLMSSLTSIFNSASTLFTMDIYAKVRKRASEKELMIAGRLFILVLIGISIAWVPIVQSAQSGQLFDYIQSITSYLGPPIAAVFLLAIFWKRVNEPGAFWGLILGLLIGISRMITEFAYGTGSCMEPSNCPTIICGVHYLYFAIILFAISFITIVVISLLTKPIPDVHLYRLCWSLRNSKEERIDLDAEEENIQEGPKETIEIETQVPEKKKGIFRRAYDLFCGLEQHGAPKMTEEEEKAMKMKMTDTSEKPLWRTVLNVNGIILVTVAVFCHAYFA
row,SMILES,NORMALIZED SGLT1 ACTIVITY (%)
1,C#CCCCCCCCCCCCC(O)CC(O)COC(C)=O.C=CCCCCCCCCCCCC(O)CC(O)COC(C)=O (centres unmarked),197
2,ClC1=C(Cl)C2(Cl)C3C(Cl)C=CC3C1(Cl)C2(Cl)Cl (centres unmarked),57
3,CN1CCCN=C1COC(=O)C(O)(c1ccccc1)C1CCCCC1.Cl (centres unmarked),43
4,CN1CCC(=C2c3ccccc3Sc3ccccc32)CC1.O=C(O)/C=C\C(=O)O,36
5,COC(=O)Nc1nc2ccc(S(=O)c3ccccc3)cc2[nH]1 (centres unmarked),125
6,Cc1ccc2c(Cl)cc(Cl)c(O)c2n1,100
7,Cc1ccc(N(CC2=NCCN2)c2cccc(O)c2)cc1.Cl,62
8,CC(CCC(=O)O)[C@H]1CCC2C3C(C[C@H](O)[C@@]21C)[C@@]1(C)CC[C@@H](O)C[C@H]1C[C@H]3O (some centres unmarked),89
9,COC(=O)C1[C@H]2C[C@H]3c4[nH]c5ccccc5c4CCN3C[C@@H]2CC[C@@H]1O.Cl (some centres unmarked),120
10,Cc1cccc(CN2CCN(C(c3ccccc3)c3ccc(Cl)cc3)CC2)c1.Cl.Cl (centres unmarked),133
11,COc1c2c(cc3c1OCO3)CC[N+](C)=C2.[Cl-],98
12,CC1(C)NC(=O)N(c2ccc([N+](=O)[O-])c(C(F)(F)F)c2)C1=O,222
13,CC(=O)O[C@@H]1CC(=O)[C@@]2(C)C(CC(=O)[C@]3(C)C2CC[C@@]2(C)[C@H](c4ccoc4)OC(=O)C4OC423)C1(C)C (some centres unmarked),92
14,Oc1cc(O)cc(/C=C/c2ccccc2)c1,39
15,CCOP(=S)(OCC)SCCSCC,77
16,CC(=O)O[C@H]1CC[C@@]2(C)C(CC[C@]3(C)C2C(=O)C=C2C4[C@@H](C)[C@H](C)CC[C@]4(C(=O)O)CC[C@]23C)C1(C)C (some centres unmarked),37
17,COc1cc(OC)c2c(=O)c(-c3ccccc3)coc2c1,336
18,CCCCCNC(=N)N/N=C/c1c[nH]c2ccc(OC)cc12.O=C(O)/C=C\C(=O)O,141
19,Cc1cc(C2CCCCC2)n(O)c(=O)c1.NCCO,182
20,C[N+](C)(C)CCCCCC[N+](C)(C)C.[Br-].[Br-],95
21,CC(C)=CCC[C@](C)(O)C1CC=C(C)CC1 (some centres unmarked),99
22,CC(=O)O[C@@H]1c2c(ccc3ccc(=O)oc23)OC(C)(C)[C@@H]1OC(=O)CC(C)C,51
23,CC1=C(/C=C/C(C)=C/C=C/C(C)=C/C=C/C=C(C)/C=C/C=C(C)/C=C/C(=O)[C@]2(C)C[C@@H](O)CC2(C)C)C(C)(C)C[C@H](O)C1,103
24,O=C(O)c1cc(O)c(=O)c2c(O)c(O)ccc2c1,141
25,COc1cc2c(cc1O)C(Cc1ccc(O)cc1)N(C)CC2 (centres unmarked),89

row,SMILES,NORMALIZED SGLT1 ACTIVITY (%)
1,COc1cc(O)cc(/C=C/c2ccccc2)c1,494
2,Oc1c(Cl)c(Cl)c(Cl)c(Cl)c1Cl,622
3,CNC(=O)O/N=C(/C)SC,76
4,O=[N+]([O-])O[C@H]1CO[C@H]2[C@@H]1OC[C@H]2O[N+](=O)[O-],100
5,Oc1c(Br)cc(Br)c2cccnc12,50
6,CC(=O)/C(=C\c1ccccc1)CC(=O)O,142
7,O=[N+]([O-])c1ccc(O)c([N+](=O)[O-])c1,145
8,CC1(C)CC[C@@]2(C(=O)O)C(C1)C1=CCC3[C@@]4(C)CC[C@H](O)C(C)(C)C4CC[C@@]3(C)[C@]1(C)C[C@@H]2O (some centres unmarked),-6
9,CN(C)CCC=C1c2ccccc2CCc2ccccc21.Cl,59
10,Oc1ccc(Cl)cc1Cc1cc(Cl)ccc1O,590
11,C#CCN(C)Cc1ccccc1.Cl,134
12,C[C@H]1[C@H](C)CC[C@]2(C(=O)O)CC[C@]3(C)C(=CC[C@@H]4[C@@]5(C)CC[C@H](O)C(C)(C)[C@@H]5CC[C@]43C)[C@H]12,84
13,CC(C)[N+]1(C)C2CC[C@@H]1C[C@@H](OC(=O)C(CO)c1ccccc1)C2.[Br-] (some centres unmarked),83
14,CN(C)CC/C=C1\c2ccccc2Sc2ccc(Cl)cc21.Cl,87
15,Cl.Cl.NCCc1c[nH]cn1,140
16,Cl.Clc1ccc(C(OCCN2CCCCC2)c2ccccc2)cc1 (centres unmarked),37
17,CN1CCN(CCCN2c3ccccc3Sc3ccc(C(F)(F)F)cc32)CC1.Cl.Cl,61
18,O=c1ccc2cc(O)c(O)cc2o1,134
19,CCOc1nc2cccc(C(=O)OC(C)OC(=O)OC3CCCCC3)c2n1Cc1ccc(-c2ccccc2-c2nnn[nH]2)cc1 (centres unmarked),36
20,CCC(C)(C)C(=O)O[C@H]1C[C@@H](C)C=C2C=C[C@H](C)[C@H](CC[C@@H]3C[C@@H](O)CC(=O)O3)[C@H]21,96
21,CC(=O)O[C@@H]1CC[C@@]2(C)C(CC[C@]3(C)C2CC=C2C4CC(C)(C)CC[C@]4(C(=O)O)CC[C@]23C)C1(C)C (some centres unmarked),141
22,C[C@H]1O[C@@H](O[C@H]2[C@@H](O)C[C@H](O[C@H]3[C@@H](O)C[C@H](O[C@H]4CC[C@@]5(C)[C@H](CC[C@@H]6[C@@H]5CC[C@]5(C)[C@@H](C7=CC(=O)OC7)CC[C@]65O)C4)O[C@@H]3C)O[C@@H]2C)C[C@H](O)[C@@H]1O,111
23,Cl.Cl.NNCc1cccc(O)c1,149
24,Cn1c(=O)[nH]c2ncn(C)c2c1=O,164
25,CCCCCCCCCCCCC[N+](C)(C)Cc1ccccc1.[Cl-],40
